In PubChem BioAssay AID1159580 (chemical genetic matrix, 2015):
The whole screen tested about 5,500 compounds, of which about 2,000 (36%) were called active. Roughly 18% stayed inconclusive and do not appear here. Cut-off read from the data, not from the text of the source: active = normalized growth mostly below about 0.91 (no sharp cut-off); inconclusive = no clear call, values can overlap the other calls; inactive = mostly above about 0.92. The list shows a part of the results.

Assay: chemical genetic growth profiling, strain panel (AID 1159580);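 note: tested at 20 µM; growth read once vehicle control cultures reached saturation at 30 °C; 1 = growth at the plate median or of vehicle wells; lower values mean less growth of the strain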
Conditions: growth OD

Measured: normalized growth

C/C=C(\C)C(=O)O[C@H]1C[C@@H](OC(C)=O)[C@@]2(C(=O)OC)CO[C@@H]3C2[C@]12CO[C@](O)(C(=O)OC)[C@H]2[C@](C)(C12O[C@@]1(C)[C@H]1C[C@@H]2OC2OC=C[C@@]21O)[C@@H]3O (some centres not stated)
inactive: S. cerevisiae deletion strains, locus YJR075W, strain HOC1, active compounds read low 0.998 | S. cerevisiae deletion strains, locus YKL009W, strain mrt4, active compounds read low 0.996 | S. cerevisiae deletion strains, locus YKL068W, active compounds read low 0.987 | S. cerevisiae deletion strains, locus YKL085W, strain MDH1 (second series), active compounds read low 0.998 | S. cerevisiae deletion strains, locus YKL085W, strain MDH1, active compounds read low 0.998 | S. cerevisiae deletion strains, locus YKL160W, strain elf1, active compounds read low 0.954 | S. cerevisiae deletion strains, locus YKL190W, strain CNB1, active compounds read low 0.997 | S. cerevisiae deletion strains, locus YKR001C, strain vps1, active compounds read low 0.988 | S. cerevisiae deletion strains, locus YKR026C, strain gcn3, active compounds read low 0.992 | S. cerevisiae deletion strains, locus YKR091W, strain srl3, active compounds read low 0.964 | S. cerevisiae deletion strains, locus YLL001W, strain dnm1, active compounds read low 0.965 | S. cerevisiae deletion strains, locus YLL026W, active compounds read low 0.978 | S. cerevisiae deletion strains, locus YLL041C, strain sdh2, active compounds read low 0.975 | S. cerevisiae deletion strains, locus YLR027C, strain aat2, active compounds read low 0.991 | S. cerevisiae deletion strains, locus YLR039C, strain RIC1, active compounds read low 1.04 | S. cerevisiae deletion strains, locus YLR058C, strain SHM2, active compounds read low 0.982 | S. cerevisiae deletion strains, locus YLR102C, strain apc9, active compounds read low 0.979 | S. cerevisiae deletion strains, locus YLR113W, strain HOG1, active compounds read low 1.02 | S. cerevisiae deletion strains, locus YLR221C, strain rsa3, active compounds read low 0.999 | S. cerevisiae deletion strains, locus YLR258W, strain gsy2, active compounds read low 0.969 | S. cerevisiae deletion strains, locus YLR262C, strain YPT6 (second series), active compounds read low 0.968 | S. cerevisiae deletion strains, locus YLR262C, strain YPT6, active compounds read low 1.03 | S. cerevisiae deletion strains, locus YLR268W, strain sec22, active compounds read low 0.913 | S. cerevisiae deletion strains, locus YLR320W, strain mms22, active compounds read low 0.992 | S. cerevisiae deletion strains, locus YLR330W, strain CHS5, active compounds read low 0.996 | S. cerevisiae deletion strains, locus YLR342W, strain FKS1 (second series), active compounds read low 1.05 | S. cerevisiae deletion strains, locus YLR342W, strain FKS1, active compounds read low 0.983 | S. cerevisiae deletion strains, locus YLR357W, strain rsc2, active compounds read low 0.978 | S. cerevisiae deletion strains, locus YLR370C, strain arc18, active compounds read low 0.987 | S. cerevisiae deletion strains, locus YLR371W, strain rom2, active compounds read low 0.971 | S. cerevisiae deletion strains, locus YLR384C, strain iki3, active compounds read low 0.976 | S. cerevisiae deletion strains, locus YLR418C, strain cdc73, active compounds read low 1 | S. cerevisiae deletion strains, locus YML016C, strain PPZ1, active compounds read low 0.985 | S. cerevisiae deletion strains, locus YML032C, strain rad52, active compounds read low 0.957 | S. cerevisiae deletion strains, locus YML120C, strain ndi1, active compounds read low 0.979 | S. cerevisiae deletion strains, locus YML124C, strain tub3, active compounds read low 0.99 | S. cerevisiae deletion strains, locus YMR058W, strain fet3, active compounds read low 0.973 | S. cerevisiae deletion strains, locus YMR078C, strain ctf18, active compounds read low 0.963 | S. cerevisiae deletion strains, locus YMR125W, strain sto1, active compounds read low 0.958 | S. cerevisiae deletion strains, locus YMR129W, active compounds read low 0.991 | S. cerevisiae deletion strains, locus YMR205C, strain PFK2, active compounds read low 0.984 | S. cerevisiae deletion strains, locus YMR223W, strain ubp8, active compounds read low 0.998 | S. cerevisiae deletion strains, locus YMR231W, strain pep5, active compounds read low 0.968 | S. cerevisiae deletion strains, locus YMR263W, strain SAP30, active compounds read low 0.987 | S. cerevisiae deletion strains, locus YMR307W, strain GAS1, active compounds read low 0.987 | S. cerevisiae deletion strains, locus YNL067W, strain RPL9B, active compounds read low 0.979 | S. cerevisiae deletion strains, locus YNL071W, strain lat1, active compounds read low 0.983 | S. cerevisiae deletion strains, locus YNL128W, strain TEP1, active compounds read low 0.993 | S. cerevisiae deletion strains, locus YNL153C, strain GIM3, active compounds read low 0.988 | S. cerevisiae deletion strains, locus YNL183C, strain NPR1, active compounds read low 0.972 | S. cerevisiae deletion strains, locus YNL209W, strain ssb2, active compounds read low 0.989 | S. cerevisiae deletion strains, locus YNL233W, strain BNI4, active compounds read low 0.98 | S. cerevisiae deletion strains, locus YNL248C, strain rpa49, active compounds read low 0.967 | S. cerevisiae deletion strains, locus YNL250W, strain rad50, active compounds read low 0.981 | S. cerevisiae deletion strains, locus YNL271C, strain bni1, active compounds read low 0.97 | S. cerevisiae deletion strains, locus YNL298W, strain CLA4, active compounds read low 0.968 | S. cerevisiae deletion strains, locus YNL307C, strain MCK1, active compounds read low 0.983 | S. cerevisiae deletion strains, locus YNL322C, strain KRE1 (second series), active compounds read low 0.977 | S. cerevisiae deletion strains, locus YNL322C, strain KRE1, active compounds read low 0.995 | S. cerevisiae deletion strains, locus YNR049C, strain mso1, active compounds read low 0.976 | S. cerevisiae deletion strains, locus YNR052C, strain pop2, active compounds read low 0.973 | S. cerevisiae deletion strains, locus YOL006C, strain TOP1, active compounds read low 0.926 | S. cerevisiae deletion strains, locus YOL012C, strain htz1 0.809 | S. cerevisiae deletion strains, locus YOL147C, strain pex11, active compounds read low 0.981 | S. cerevisiae deletion strains, locus YOR001W, strain rrp6, active compounds read low 0.995 | S. cerevisiae deletion strains, locus YOR061W, strain CKA2, active compounds read low 0.989 | S. cerevisiae deletion strains, locus YOR069W, strain VPS5, active compounds read low 0.982 | S. cerevisiae deletion strains, locus YOR070C, strain gyp1, active compounds read low 1 | S. cerevisiae deletion strains, locus YOR080W, strain dia2, active compounds read low 0.991 | S. cerevisiae deletion strains, locus YOR083W, strain WHI5, active compounds read low 0.968 | S. cerevisiae deletion strains, locus YOR106W, strain vam3, active compounds read low 0.938 | S. cerevisiae deletion strains, locus YOR136W, strain idh2, active compounds read low 0.974 | S. cerevisiae deletion strains, locus YOR144C, strain elg1, active compounds read low 0.973 | S. cerevisiae deletion strains, locus YOR184W, strain ser1, active compounds read low 0.967 | S. cerevisiae deletion strains, locus YOR231W, strain MKK1, active compounds read low 0.989 | S. cerevisiae deletion strains, locus YOR265W, strain rbl2, active compounds read low 0.984 | S. cerevisiae deletion strains, locus YOR270C, strain vph1, active compounds read low 0.93 | S. cerevisiae deletion strains, locus YOR290C, strain snf2, active compounds read low 0.946 | S. cerevisiae deletion strains, locus YOR316C, strain cot1, active compounds read low 0.977 | S. cerevisiae deletion strains, locus YPL051W, strain arl3, active compounds read low 0.98 | S. cerevisiae deletion strains, locus YPL055C, strain LGE1, active compounds read low 1.01 | S. cerevisiae deletion strains, locus YPL078C, strain atp4, active compounds read low 0.942 | S. cerevisiae deletion strains, locus YPL106C, strain sse1, active compounds read low 1 | S. cerevisiae deletion strains, locus YPL240C, strain hsp82, active compounds read low 0.985 | S. cerevisiae deletion strains, locus YPL241C, strain CIN2, active compounds read low 1 | S. cerevisiae deletion strains, locus YPL256C, strain CLN2, active compounds read low 0.971 | S. cerevisiae deletion strains, locus YPR119W, strain clb2, active compounds read low 0.991 | S. cerevisiae deletion strains, locus YPR141C, strain kar3, active compounds read low 0.977 | S. cerevisiae deletion strains, locus YPR163C, strain tif3, active compounds read low 0.97 | S. cerevisiae deletion strains, locus YPR167C, strain met16, active compounds read low 0.978 | S. cerevisiae deletion strains, strain wtn01, active compounds read low 0.948 | S. cerevisiae strains, strain wild type, active compounds read low 0.994
